Screens as filed in PubChem BioAssay.
This is a sample that favours compounds with a hit; in the whole collection about 2.7% have one here.
KDM5B inh – KDM5B demethylase inhibition; KDM5B demethylase, FDH-coupled NADH fluorescence (FDH is formaldehyde dehydrogenase); 220,000 tested, 2.6% active; Potency, µM (top dose mostly 57.7 µM), usual class: inhibitors; active means well fitted inhibition curve with a large enough effect; inconclusive means small, poorly fitted or top-dose-only effect; inactive means no such curve, though single readings can be large or run the other way; further: potency means the concentration at half of the fitted maximal effect; 0% is about no effect; nearly all actives have a fitted effect of over 70% in size
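Compound dilutions met 200 nM (final) KDM5BΔAP for 10 min at room temperature before substrate addition. The substrate mix held 12.5 µM H3K4me3 with cofactors 25 µM α-ketoglutarate and 50 µM Fe²⁺. NADH signal gain over 30 min defined activity.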
IP6K1 inh – inhibitors of human IP6K1; IP6K1 kinase, ADP-Glo luminescence, 2 h; stronger effect = lower value; activity change, % (series mostly up to about 58 µM); 140,000 tested, 0.81% active; in the data active means activity change below about -25%; further: on the % scale 0 is the no-effect control and ±100 the full control effect
Target sequence (Q92551 whole entry, looked up): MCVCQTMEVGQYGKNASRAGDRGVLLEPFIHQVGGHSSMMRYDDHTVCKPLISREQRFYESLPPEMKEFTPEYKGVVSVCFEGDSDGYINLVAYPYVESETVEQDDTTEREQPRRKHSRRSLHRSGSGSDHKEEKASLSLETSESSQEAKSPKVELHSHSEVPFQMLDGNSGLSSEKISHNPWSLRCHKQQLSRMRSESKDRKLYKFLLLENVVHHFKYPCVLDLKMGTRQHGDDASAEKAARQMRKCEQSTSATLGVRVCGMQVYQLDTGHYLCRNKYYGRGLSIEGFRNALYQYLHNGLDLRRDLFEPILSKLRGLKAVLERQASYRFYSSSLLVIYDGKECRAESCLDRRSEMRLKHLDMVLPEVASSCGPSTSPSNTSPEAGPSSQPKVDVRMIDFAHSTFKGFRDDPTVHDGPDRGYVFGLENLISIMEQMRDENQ
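ADP-Glo luminescence measures ADP made by human IP6K1 during a 2 h RT reaction with ATP/IP6 (mix at 1.3 mM/130 uM); top library doses 57.5 and 19.1 uM final.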
Active calls of the source: *; i = inactive; ? = inconclusive; · = not tested or not shown.

SMILES	KDM5B inh	IP6K1 inh
COc1ccc(-c2ccc3c(c2)C(=O)N2CC[C@H](NC(=O)C4CCCC4)[C@H]2C(=O)N3)c(OC)c1	31.6µM*	4.7
COCCn1c2c(c(=O)n1-c1ccccc1)CCN(Cc1ccncc1Cl)C2	35.5µM*	21.5
Cc1cc(NC(=O)c2cc3n(n2)CC(c2ccc(Cl)cc2)OC3)ccc1F (stereo unspecified)	?	20.5
COc1ccc(NC(=O)c2ccc(Cn3cc(Cl)cn3)cc2)cc1OC	i	·
N#Cc1cccnc1Sc1ccc(F)c(Cl)c1	i	·
CNC(=O)c1cc2cc(-c3c(C)noc3C)nc(-c3cccnc3OC)c2o1	35.5µM*	-2.4
COc1cccc(-c2cc3c(=O)n(CCNC(=O)C4CCCCC4)ccn3n2)c1	i	-10.3
COc1cc(-c2ccc(-c3nc(CC(C)C)no3)cn2)cc(OC)c1OC	i	-7.0
CN(C(=O)c1cc(-c2ccccc2F)nc2c1cnn2C)c1ccccc1	·	12.2
CCCn1c(CN(Cc2ccccc2)Cc2ccccc2)nc2c1c(=O)[nH]c(=O)n2C	i	·
CN1CCC(C(=O)N2Cc3ccccc3CC3(CCCCN3Cc3ccncc3)C2)CC1 (stereo unspecified)	i	-11.6
CCn1c(CC2C(=O)N(Cc3ccccc3)c3ccc(C)cc32)nc2ccccc2c1=O (stereo unspecified)	i	·
COc1ccc(-c2ccc(C(=O)N(C)Cc3ccccc3)cc2)nn1	·	1.4
COc1ccc(-c2nc(-c3nnn4c3COC(c3ccc(C)cc3)C4)no2)cc1F (stereo unspecified)	?	11.4
Cc1ccc(-c2ccc3nnc(CNC(=O)c4ccn[nH]4)n3n2)cc1	28.2µM*	9.2
Cn1c(=O)c2c(nc(Cl)n2CC(=O)N2CCCC2=O)n(C)c1=O	i	·
CC(=O)N1CCC(N2CC[C@@H](CO)N(C)c3ncccc3C2)CC1	35.5µM*	3.5
Cc1oc(C(O)c2ccccc2F)nc1C(=O)Nc1ccccc1C(N)=O (stereo unspecified)	35.5µM*	14.2
Cc1noc(-c2ccn3c(CNC(=O)Cc4cccc(F)c4)nnc3c2)n1	28.2µM*	39.4
O=C(Cc1csc(-c2ccccc2)n1)N[C@H](c1ccccn1)C1CC(O)C1 (stereo partly specified)	25.1µM*	7.9
Cn1ccnc1C(=O)NCC1Cn2cccc2C(=O)N1Cc1ccccc1 (stereo unspecified)	i	-4.7
COc1ccc(-c2nccc3c(=O)cc(N4CCN(C)CC4)oc23)cc1OC	i	-19.9
O=C(c1ccsc1)N1CCCC2(C1)Nc1cccnc1NC2=NCc1ccccc1 (stereo unspecified)	28.2µM*	0.0
Cc1cccc(-c2cccc(CN3CCC(NC(=O)Nc4ccc(Cl)cc4)CC3)c2)c1	·	-0.6
Cc1ccc(-c2c(C(=O)NCC(C)C)nc3sccn23)cc1	·	11.9
SMILES	KDM5B inh	IP6K1 inh
CC(NC(=O)CSc1nnc(COc2ccccc2Cl)n1C)c1ccc2c(c1)OCO2 (stereo unspecified)	i	·
Cc1ccn(C(=O)C2CCN(C(=O)c3ccc(F)cc3)CC2)c(=NC2CCCCC2)c1	i	·
Cc1noc(C)c1Cn1ccn2nc3c(c2c1=O)CCCC3	i	0.6
C[C@@H]1C(=O)O[C@H]2[C@H]1CC[C@@]1(C)Cc3sc(Nc4ccccc4)nc3[C@@H](C)[C@H]21	i	-0.1
COc1cc(C(=O)OCCO)ccc1OCc1ccc(Cl)cc1	i	·
CCCCCCCC1CCC(c2ccc(C(=O)CCN(C)C)cc2)CC1 (stereo unspecified)	i	·
COc1cccc(Nc2ncc3c(n2)C(C)(C(=O)Nc2nc(C)cs2)CC3)c1 (stereo unspecified)	35.5µM*	-9.5
CNc1ncc(C(=O)N2CCCC3(CCC(=O)N(CCOC)C3)C2)cn1 (stereo unspecified)	28.2µM*	-7.6
COCCN1C(=O)c2ccccc2C(C(=O)Nc2cc(OC)cc(OC)c2)C12CCCC2 (stereo unspecified)	?	16.3
O=C(c1cncc(Br)c1)N1CCC(N2CCCC2)CC1	·	-14.2
Cn1cnc2cc(Nc3ccc(Cl)cc3F)cc(C(=O)NCc3cccnc3)c21	35.5µM*	15.8
COC(=O)CN1CCN(c2nc3c(c(=O)[nH]c(=O)n3C)n2Cc2cccc3ccccc23)CC1	i	·
O=C1NC2(CCCN([S+](=O)([O-])c3cccs3)C2)Oc2ccccc21 (stereo unspecified)	i	19.6
CC(=O)c1cnn(-c2cc(Oc3ccc(C#N)cc3)nc(C)n2)c1C	i	·
COc1cc(-c2onc(C)c2C(=O)NCCCSC)cc(OC)c1OC	31.6µM*	-7.9
CCc1noc(-c2cccn3c(CNC(=O)c4ccc(OC)c(F)c4)nnc23)n1	?	26.0
Cc1nn2c(c1-c1ccccc1OCc1ccccc1)N(CC1CC1)CCC2	35.5µM*	14.8
CC[C@@]1(O)CCN(c2nc(N)c3cc(OC)c(OC)cc3n2)C[C@H]1O	31.6µM*	11.5
CCNc1ncnc2sc3c(c12)CCN(Cc1cccnc1)C3	?	-3.3
O=C(NC1CCN(C(=O)c2cc(C3CC3)nc3ccccc23)CC1)C1CC1	i	·
Cc1ccc(-c2cccc(C=O)c2)cc1Cl	i	-13.3
Cc1ccc(S(=O)(=O)NC[C@H]2O[C@@H](CO)[C@@H](O)[C@H]2N2CCN(c3ccccn3)CC2)cc1	?	11.6
O=C(CCC1CCCCC1)Nc1cccc2c1CCCC2	i	·
Cn1cccc1CN[C@H]1[C@H](O)[C@@H](N2CCCC2)[C@@H]2OC[C@H]1O2	25.1µM*	1.5
OCC1CCN(c2ccc(-c3nc(CCCc4ccccc4)no3)cn2)CC1	?	-3.4
SMILES	KDM5B inh	IP6K1 inh
COC(=O)CNC(=O)c1nc(-c2cc(Cl)cc(Cl)c2)c2ccccn12	25.1µM*	2.0
CCSc1nc(N(CCO)CCO)c2sc3c(c2n1)COC(C)(C)C3	i	·
COc1ccc(-c2cc(N3CCC(NC(=O)Cc4ccccc4C)CC3)n[nH]2)cc1	?	4.8
CNc1nnc(SCc2ncc(-c3ccccc3)o2)s1	i	·
O=C(Nc1ccc(Cl)cc1F)C12CC3CC(CC(C3)C1)C2	i	·
Cc1nnc2ccc(N3CCC(NC(=O)C4CCCC4)CC3)nn12	·	-5.1
Cn1c(=O)c2c(nc(NCC(O)c3ccccc3)n2C)n(C)c1=O (stereo unspecified)	i	·
CC1(C(=O)NCC2CCCO2)CCc2cnc(NCc3ccccc3)nc21 (stereo unspecified)	39.8µM*	1.7
COc1ccc(-c2cccc(CCOc3cnc4c(ccn4CC(=O)O)c3)c2)c(F)c1	?	-6.9
Cn1nc(C2CCCNC2)c2c(C(=O)NC3CC3)cc(C3CC3)nc21 (stereo unspecified)	89.1µM*	2.4
CC1(C)CC(Nc2nccc(-c3cnn(-c4ccccc4)c3)n2)CC(C)(C)N1	28.2µM*	1.1
COc1ccc(-c2ccnc3nc(Cc4ccc(F)cc4)nn23)cc1OC	28.2µM*	-8.5
CN(C)C(=O)N1Cc2ccccc2OC2(CCN(C(=O)c3ccnc(N)c3)CC2)C1	89.1µM*	-3.8
COc1ccc(C(=O)NCc2nnc3ccc(-c4ccc(C)c(C)c4)nn23)c(OC)c1	?	-13.1
CCCCCn1nc(C(=O)OCC(=O)c2cc(C)n(CCC)c2C)c2ccccc2c1=O	i	·
CC(=O)Nc1cc(-c2cc(C(=O)NCc3cc(C)on3)c3c(c2)N(C)CCO3)ccn1	i	-21.9
N#Cc1ccc(CN2CCc3nc(C(=O)NCc4cccc(F)c4)oc3CC2)cc1	?	2.8
CCN(Cc1ccccc1)C1=CC(=O)OC12CCCCC2	i	·
COc1ccc(-c2nn(-c3ccccc3C)c(OC(C)=O)c2-c2ccc(NC(C)=O)cc2)cc1OC	28.2µM*	7.1
O=C(NCc1cccs1)c1ccc2ccccc2c1	i	·
O=C(c1cc(-c2ccccc2F)cc2c1OCCN2Cc1cccnc1)N1CC(O)C1	39.8µM*	-14.7
COc1cccc(CC(=O)NCc2nnc3cc(-c4nc(C5CC5)no4)ccn23)c1	?	-4.8
O=C(O)c1cccc(NC(=S)N/N=C/c2ccc([N+](=O)[O-])cc2)c1	i	·
Cn1cnc2c1c(=O)n(CCCOc1ccccc1C#N)c(=O)n2C	i	·
C[C@]12CCC(=O)C=C1CCC[C@@H]2OCc1ccccc1	·	21.6
